Compound activity from PubChem.
NLRP3 yeast inh – NALP3 inflammasome inhibitors in reconstituted yeast, primary screen, luminescence, uHTS | inhibition, % at 10 µM | Yeast reconstituted NLRP3/ASC/caspase-1, beta-gal luminescence, 24 h | 330,000 tested, 0.39% active | AID 2825, 2010;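 active = inhibition of 50% or more; inactive = inhibition below 50%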
NALP1 yeast inh – NALP1 inflammasome inhibitors in reconstituted yeast, colorimetric, S. cerevisiae, triplicate retest. inhibition, % at 10 µM. S. cerevisiae NALP1/ASC/caspase-1 growth, X-gal OD620, 72 h. 280,000 tested, 0.61% active; in the data active = inhibition mostly above about 24%, no sharp cut-off; inactive = mostly below about 32%
tim23-1 inh – growth inhibitors of tim23-1 mutant yeast, primary screen, luminescence, uHTS; 330,000 tested, 1.3% active; inhibition, % at 20 µM; S. cerevisiae tim23-1 growth, BacTiter-Glo luminescence, 24 h;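 active = growth inhibition of the mutant yeast at or above 50%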;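 also: temperature-sensitive mutant grown at 25 °C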
TIM10 inh – growth inhibitors of isogenic TIM10 control yeast, primary screen, counter-screen for tim10-1 yeast inhibitor project, luminescence, uHTS; S. cerevisiae TIM10 strain growth, BacTiter-Glo luminescence, 24 h; inhibition, % at 10 µM; 330,000 tested, 1.4% active; AID 463195, 2010;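 active = inhibition of 40% or more at the single tested concentration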;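 also: wild-type TIM10 isogenic control strain grown at permissive 25 °C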
tim10-1 inh – growth inhibitors of tim10-1 mutant yeast, primary screen, luminescence, uHTS. 330,000 tested, 2.2% active. inhibition, % at 20 µM. S. cerevisiae tim10-1 ts strain growth, BacTiter-Glo, 24 h;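 active = inhibition of at least 40%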;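 also: mutant grown at 25 °C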
tim10-1 confirm – growth inhibitors of tim10-1 mutant yeast, confirmation, single concentration, luminescence, S. cerevisiae | 7,400 tested, 56% active | shares compounds with tim10-1 inh | S. cerevisiae tim10-1 ts strain growth, BacTiter-Glo, 24 h | inhibition, % at 20 µM;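 active = inhibition of yeast growth at or above a set limit in either of two repeat tests at 20 µM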;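 also: tim10-1 mutant grown at permissive 25 °C to find synthetic lethal compounds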
TIM10 conf – growth inhibitors of wild-type TIM10 yeast, confirmation, counter-screen for tim10-1 synthetic lethality project, single concentration, luminescence, S. cerevisiae | S. cerevisiae tim10 strain growth, BacTiter-Glo luminescence, 24 h | inhibition, % at 10 µM | shares compounds with TIM10 inh | 4,600 tested, 63% active;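 active = inhibition of yeast growth at or above a set limit in either of two replicates at 10 µM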; also: this counterscreen used the strain with wild-type TIM10
tim23-1 conf – tim23-1 mutant yeast growth inhibitors, confirmation, luminescence, single concentration. shares compounds with tim23-1 inh. S. cerevisiae tim23-1 growth, BacTiter-Glo luminescence, 24 h. inhibition, % at 20 µM. 4,400 tested, 83% active;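 active = inhibition above about 39% in either of two replicate wells at 20 µM, limit read from the data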;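 also: temperature-sensitive tim23-1 mutant grown at 25 °C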
Large screens that a line does not name were inactive (follow-up assays come after a bar, where shown). Rows were chosen to be rich in hits. Some 4% of all compounds tested hit in one or more screens of this group.

CC1=CC(=O)C=C(C)C1=NOc1ccc([N+](=O)[O-])cc1	tim23-1 inh 57, TIM10 inh 47, tim10-1 inh 62 | tim10-1 confirm 65 | TIM10 conf 38 | tim23-1 conf 69
O=C(CCCN1C(=O)/C(=C\c2ccco2)SC1=S)Nc1ccc2ccccc2c1	tim23-1 inh 78, tim10-1 inh 44 | tim10-1 confirm 39 | tim23-1 conf 70
O=C(Nc1ccc(OCC(F)(F)C(F)F)c(C(F)(F)F)c1)c1ccccc1O	tim23-1 inh 54.4, TIM10 inh 62.0, tim10-1 inh 81.4 | tim10-1 confirm 75.8 | TIM10 conf inactive | tim23-1 conf 68.8
CCN(C(=O)COC(=O)c1ccc2c(c1)OCO2)c1c(N)n(Cc2ccccc2)c(=O)[nH]c1=O	none (no result: NALP1 yeast inh)
CC1CCCCC12NC(=O)N(CC(=O)OCC(=O)c1ccc(OC(F)F)cc1OC(F)F)C2=O (centres undefined)	none
N#C/C(=C\c1ccc(Cl)cc1)c1nc2ccccc2o1	tim23-1 inh 76, tim10-1 inh 51 | tim10-1 confirm 49 | tim23-1 conf 75
COC(=O)[C@@H]1[C@@H](C#N)C2(c3ccccc3-c3ccccc32)N(c2ccc(Cl)cc2)N1C#N	tim23-1 inh 58, TIM10 inh 44, tim10-1 inh 50 | tim10-1 confirm 36 | TIM10 conf inactive | tim23-1 conf 63
COC(=O)c1cc(=O)n(-c2ccc(F)cc2)c(=Nc2ccc(F)cc2)s1	tim23-1 inh 67, TIM10 inh 54, tim10-1 inh 56 | tim10-1 confirm 57 | TIM10 conf 55 | tim23-1 conf 44
CCCCNC(=O)c1cn(CC(C)C)c(=O)c2c1c1ccccc1n2C	none
CC[C@@H]1C/C=C\Cc2ccccc2[C@H](C(=O)C[C@@H](O)CC(C)=O)OC1=O	tim23-1 inh 52, tim10-1 inh 54 (no result: NALP1 yeast inh) | tim10-1 confirm 53 | tim23-1 conf 49
CCN(c1ccc(NC(=O)COC(=O)c2cccs2)cc1)C(C)C	none
CC1=NN(Cc2ccccc2)C(=O)/C1=C\c1ccc(N(C)C)cc1	none (no result: NALP1 yeast inh)
COc1ccc(/C(C)=N/NC(=O)CNC(=O)c2ccco2)cc1	none
Cc1ccc(/C(N)=N/OC(=O)N2c3ccccc3Sc3ccccc32)cc1	tim23-1 inh 68, TIM10 inh 86, tim10-1 inh 63 (no result: NALP1 yeast inh) | tim10-1 confirm 50 | TIM10 conf 80 | tim23-1 conf 46
C=C(CC)C(=O)c1ccc(OCC(=O)O)c(Cl)c1Cl	NALP1 yeast inh 78, tim23-1 inh 68, TIM10 inh 54, tim10-1 inh 65 | tim10-1 confirm 55 | TIM10 conf 57 | tim23-1 conf 89
Cc1ccc(NC(=O)C(C)c2ccc([N+](=O)[O-])cc2)cc1Cl (centres undefined)	tim23-1 inh 51, TIM10 inh 59, tim10-1 inh 58 | tim10-1 confirm 59 | TIM10 conf 48 | tim23-1 conf 61
CCN(CC)c1ccc2c(Cl)c(Br)c(=O)oc2c1	tim23-1 inh 64, TIM10 inh 72, tim10-1 inh 60 | tim10-1 confirm 59 | TIM10 conf 68 | tim23-1 conf 78
C/C=C/c1ccc(OCC(=O)Nc2cc(S(=O)(=O)N3CCOCC3)ccc2N2CCCC2)c(OC)c1	none (no result: NALP1 yeast inh)
COC(=O)c1cc(=O)n(Cc2cccs2)c(=Nc2ccc(F)cc2)s1	none
COc1ccccc1N1CCN(Cc2cc(=O)c(OCC(=O)NC3CCCC3)co2)CC1	none (no result: NALP1 yeast inh)
CCOc1ccc(-n2cc(-c3ccccc3)c3c(=S)nc[nH]c32)cc1	tim23-1 inh 64, TIM10 inh 45, tim10-1 inh 70 | tim10-1 confirm 33 | TIM10 conf 47 | tim23-1 conf inactive
O=C(/C=C/c1ccccc1)CC(O)(c1ccccc1)C(F)(F)C(F)F (centres undefined)	tim23-1 inh 55.6, tim10-1 inh 44.2 | tim10-1 confirm 41.2 | tim23-1 conf inactive
COc1ccc(-c2cc(C(=O)N(C)Cc3cccc(OC)c3OC)c3ccccc3n2)cc1OC	tim23-1 inh 69.9, TIM10 inh 50.1, tim10-1 inh 53.1 | tim10-1 confirm 64.2 | TIM10 conf 50.4 | tim23-1 conf 93.8
COc1ccc(NC(=O)c2ccco2)cc1NC(=O)c1ccc(C)cc1	none
O=C1C(C2=NC(c3ccccn3)C3C(=O)N(c4ccccc4)C(=O)C23)=C(O)c2ccccc21 (centres undefined)	none (no result: NALP1 yeast inh)
CCOC(=O)COn1c(=O)c(-c2ccc(Br)cc2)[n+]([O-])c2ccccc21	none
CSc1ccccc1OCc1cc(C(=O)NCCCn2nc(C)cc2C)no1	none
Cc1c(C(=O)NCc2ccc3c(c2)OCO3)oc2ccccc12	tim23-1 inh 53, TIM10 inh 41, tim10-1 inh 48 | tim10-1 confirm 42 | TIM10 conf inactive | tim23-1 conf 55
Cc1ccc(C(=O)Oc2oc(-c3ccco3)nc2C=Nc2ccc(Cl)cc2)cc1	tim23-1 inh 50, tim10-1 inh 50 | tim10-1 confirm 35 | tim23-1 conf 66
O=C(Oc1cccc(C(=S)N2CCOCC2)c1)c1ccc([N+](=O)[O-])cc1[N+](=O)[O-]	tim23-1 inh 78, TIM10 inh 84, tim10-1 inh 84 | tim10-1 confirm 84 | TIM10 conf 90 | tim23-1 conf 87
O=C1c2ccsc2SCCN1Cc1cccc(Cl)c1	none
CC1=NN(c2ccc(Cl)cc2)C(=O)C1C(c1cccc(O)c1)c1c(C)[nH]n(-c2ccc(Cl)cc2)c1=O (centres undefined)	tim23-1 inh 57, tim10-1 inh 48 | tim10-1 confirm inactive | tim23-1 conf 51
COc1cc(/C=N/NC(=O)c2ccc(F)cc2)ccc1OC(=O)c1ccco1	none
COc1cc(O)c2c(=O)c3c(OC)c(O)ccc3oc2c1	tim23-1 inh 55.8, TIM10 inh 42.3, tim10-1 inh 66.8 | tim10-1 confirm 56.8 | TIM10 conf 51.4 | tim23-1 conf 66.0
CN(C)c1cc[n+](CC(=O)Nc2ccc(OC(F)F)cc2)cc1	none
CC(=O)Oc1cccc(N2C(=O)c3ccc(C(=O)Nc4c[nH]c(=O)[nH]c4=O)cc3C2=O)c1	none
CC(C)Cn1c(-c2csc3c2CCCC3)n[nH]c1=S	TIM10 inh 44.2, tim10-1 inh 48.4 | tim10-1 confirm inactive | TIM10 conf 39.8
CCC(C)NC(=O)C1CCC(CNS(=O)(=O)c2ccc3c(c2)N(C(C)=O)CCO3)CC1 (centres undefined)	none
